The list is not random: actives were taken first. Their share in the collection is about 2.9%.
DRD3 agonist: qHTS of D3 Dopamine Receptor Agonist: qHTS; D(3) dopamine receptor (Homo sapiens), P35462; D3R DiscoveRx beta-arrestin cells, luminescence, 90 min; max activation, %; 410,000 tested, 0.58% active; in the data active = max activation above about 30%; also: 0% is about no effect
Target sequence (P35462 whole entry, looked up): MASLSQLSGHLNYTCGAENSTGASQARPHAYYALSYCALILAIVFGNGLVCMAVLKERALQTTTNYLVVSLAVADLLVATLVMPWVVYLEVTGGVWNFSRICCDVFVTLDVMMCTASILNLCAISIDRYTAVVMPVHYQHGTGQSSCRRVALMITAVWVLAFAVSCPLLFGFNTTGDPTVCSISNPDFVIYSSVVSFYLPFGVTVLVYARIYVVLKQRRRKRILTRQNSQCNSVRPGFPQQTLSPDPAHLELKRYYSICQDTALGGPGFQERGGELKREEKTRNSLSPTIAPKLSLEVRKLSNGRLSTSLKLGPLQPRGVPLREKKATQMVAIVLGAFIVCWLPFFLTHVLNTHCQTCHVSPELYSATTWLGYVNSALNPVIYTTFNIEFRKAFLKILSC
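Agonist-mode cell screen: cells plated at 1500/well and incubated overnight at 37 °C, then exposed to library compounds for 90 min at 37 °C. Detection reagent was added for 30–60 min at room temperature, and luminescence was read.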
B2AR arrestin: qHTS assay of beta-arrestin-biased ligands of beta2-adrenergic receptor; beta-arrestin recruitment to beta2AR, cell-based reporter; Potency, µM (top dose mostly 46.1 µM), inactives show top-dose activation, usual class: activators; 330,000 tested, 0.02% active;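 also: potency is read from the fitted curve at half-maximal effect; 0% = DMSO controls and full agonism = EC100 isoproterenol or metaproterenol; nearly all actives have a fitted effect of over 65% in size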
IDH1 R132H inh: qHTS for Inhibitors of mutant isocitrate dehydrogenase 1 (IDH1): qHTS | Isocitrate dehydrogenase [NADP] cytoplasmic (Homo sapiens), O75874 | IDH1-R132H enzyme, NADPH consumption, diaphorase/resazurin fluorescence | Potency, µM (top dose mostly 76.6 µM), for the others: at the highest dose activity change, negative = inhibition, hits mostly inhibitors | 390,000 tested, 0.093% active; also: potency is read from the fitted curve at half-maximal effect; % is scaled to controls: 0 for no effect and ±100 for the full control effect; nearly all actives have a fitted effect of over 65% in size
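IDH1-R132H (0.5 ug/mL dispensed) in pH 7.5 Tris buffer was preincubated 30 min with compound, then given a substrate mix of 0.016 mM NADPH and 2 mM alpha-KG for 80 min at room temperature; remaining NADPH was read by diaphorase/resazurin fluorescence.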
Integrin act MD: qHTS for Activators of Integrin-Mediated Alleviation for Muscular Dystrophy. 350,000 tested, 0.064% active. Potency, µM (doses to about 38.3 µM), without a hit: at the highest dose activation, actives largely listed as activators. alpha7betagal myoblasts, beta-gal FDG fluorescence, 48 h;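 also: potency is read from the fitted curve at half-maximal effect; 100% = response of the positive control SU9516; nearly all actives have a fitted effect of over 60% in size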
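alpha7betagal+/- myoblasts (passage 13, 250/well) treated 48 h at 37C with compounds at 1:260 dilution of DMSO stock. Lysed, then beta-galactosidase activity read as FDG fluorescence (ex 480/em 540) after 30 min, with pre-read for autofluorescence.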
D3 antag: qHTS of D3 Dopamine Receptor Antagonist: qHTS; 360,000 tested, 2.5% active; max response, negative = inhibition, %; D3R cells, DiscoveRx beta-arrestin luminescence, antagonist mode; hits give low values; in the data active = max response below about -50%; inconclusive = no clear call, values can overlap the other calls; also: % is scaled to controls: 0 for no effect and ±100 for the full control effect
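Cells expressing the human receptor were seeded at 1500 cells/well, incubated overnight at 37 degrees C in 5% CO2, then exposed to library compounds with dopamine controls for 90 minutes at 37 degrees C before luminescent detection.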
The depositor's hits bear a star; [ ] = another dose, or the depositor's remark. Unless noted, calls follow the shape of the dose curve; as a rule, active = well fitted curve in the direction sought with a large enough effect; inconclusive = small, poorly fitted or top-dose-only effect, or another doubt; inactive = no such curve, though single readings can be large; an effect the other way counts as inactive or inconclusive.

`CCCOC(=O)c1c(NC(=O)/C=C/c2cnn(C)c2C)sc(C(=O)OC)c1C` gave DRD3 agonist 17.1, B2AR arrestin -0.2%, IDH1 R132H inh 6.3%, Integrin act MD -7.3% and D3 antag -76.9*.
`Clc1ccccc1N1CCN(Cc2ccc(Br)o2)CC1` gave DRD3 agonist -31.2, IDH1 R132H inh 0.0%, Integrin act MD 11.8% and D3 antag -59.9*.
O=C(Cn1cc(SCc2ccc(F)cc2)c2ccccc21)N1CCCC1 was read as DRD3 agonist -24.0 and IDH1 R132H inh 3.5%.
Screening O[C@@H](CNC[C@H](O)c1ccccc1)c1ccccc1 returned DRD3 agonist -2.4, B2AR arrestin 0.5%, IDH1 R132H inh 4.3%, Integrin act MD 11.8% and D3 antag -4.7.
`COC(=O)c1cc2ccsc2n1CC(=O)Nc1cc(C)cc(C)c1` gave DRD3 agonist -14.9, B2AR arrestin -0.5%, IDH1 R132H inh 2.3%, Integrin act MD 0.1% and D3 antag -73.5*.
For O=C(c1n[nH]c(=O)c2ccccc12)N1CCOCC1 the results were DRD3 agonist -6.2, B2AR arrestin 0.0%, IDH1 R132H inh 1.0%, Integrin act MD 12.5% and D3 antag -59.3*.
For COc1cc(NC(=O)C[n+]2ccc(C(=O)c3ccccc3)cc2)cc(OC)c1 the results were DRD3 agonist -19.6, B2AR arrestin 0.1%, IDH1 R132H inh -0.2%, Integrin act MD 5.0% and D3 antag -72.1*.
`COc1cccc2cc(-c3cn4c(n3)sc3cc(F)ccc34)c(=O)oc12` gave DRD3 agonist -3.9 and IDH1 R132H inh -6.7%.
Screening N#CC1=C2N=C(N)c3ccccc3N2C2=C(C(=O)CCC2)C1c1ccccc1F (configuration not stated) returned DRD3 agonist 4.4, B2AR arrestin -0.8%, IDH1 R132H inh -1.5%, Integrin act MD 3.9% and D3 antag 7.8.
Screening O=C(c1ccc(NC2=NC3CS(=O)(=O)CC3S2)cc1)N1CCN(c2ccc(F)cc2)CC1 (configuration not stated) returned DRD3 agonist 5.3, B2AR arrestin -0.1%, IDH1 R132H inh -0.8%, Integrin act MD 6.2% and D3 antag -6.7.
Screening CC1=C(c2ccc(C)c(C)c2)S(=O)(=O)N=C1N1CCC(C(=O)NC(C)Cc2ccco2)CC1 (configuration not stated) returned DRD3 agonist -3.0 and IDH1 R132H inh -3.1%.
Cc1ccc(NC(=O)C(C)N=C2NS(=O)(=O)c3ccccc32)cc1F (configuration not stated) was read as DRD3 agonist -27.1, B2AR arrestin 0.4%, IDH1 R132H inh 8.1%, Integrin act MD 14.2% and D3 antag -56.1*.
For Cn1c(=O)c2c(nc(N3CCNCC3)n2Cc2cccc3ccccc23)n(C)c1=O the results were DRD3 agonist -8.9, B2AR arrestin -0.3%, IDH1 R132H inh 0.9%, Integrin act MD -47.7% and D3 antag -68.8*.
COc1ccc(C(=O)Nc2ccc3c(c2)nc(CN2CCN(C(C)=O)CC2)n3C)cc1 was read as DRD3 agonist 3.0, B2AR arrestin 0.3%, IDH1 R132H inh 8.7%, Integrin act MD 14.4% and D3 antag -18.9.
`COc1ccccc1CNC(=O)C(C)NS(=O)(=O)c1ccc(Br)cc1` (configuration not stated) gave DRD3 agonist 1.6, B2AR arrestin -0.2%, IDH1 R132H inh 0.4%, Integrin act MD -5.9% and D3 antag -67.6*.
For CC1CCN(S(=O)(=O)c2ccc(S(=O)(=O)N3CCCC3)cc2)CC1 the results were DRD3 agonist 34.2*, B2AR arrestin 3.5%, IDH1 R132H inh -3.7%, Integrin act MD 8.91µM* and D3 antag 5.7.
`Cc1cc(/C=N/NC(N)=S)c(C)n1-c1ccc(Cl)cc1` gave DRD3 agonist -10.9, B2AR arrestin inconclusive, IDH1 R132H inh 2.7%, Integrin act MD 0.0% and D3 antag -57.6*.
`C=CCNC(=O)c1onc(CCl)c1C(=O)OC` gave DRD3 agonist 65.2*, B2AR arrestin -1.0%, IDH1 R132H inh -7.0%, Integrin act MD 7.2% and D3 antag 5.1.
Screening CCOC(=O)C1CCN(C(=O)c2ccc(-n3ccc4ccccc43)s2)CC1 returned DRD3 agonist -14.1.
`Cc1csc(N=Nc2ccc(N(C)C)cc2)[n+]1[O-]` gave DRD3 agonist -20.1, IDH1 R132H inh 25.4%, Integrin act MD 16.6% and D3 antag -101.6*.
CCCC/C(C)=N/NC(=O)CN(c1ccc(Br)cc1)S(=O)(=O)c1ccccc1 was read as DRD3 agonist -6.9, B2AR arrestin -0.3%, IDH1 R132H inh 2.4%, Integrin act MD -5.9% and D3 antag -8.7.
Nc1ccc(C2CCCc3nonc32)c2nonc12 (configuration not stated) was read as DRD3 agonist -7.6, B2AR arrestin -0.2%, IDH1 R132H inh 4.9%, Integrin act MD -16.0% and D3 antag -62.5*.
Clc1cccc(CNc2nnnn2-c2ccccc2)c1 was read as DRD3 agonist -18.8, B2AR arrestin 0.2%, IDH1 R132H inh -0.4%, Integrin act MD -13.2% and D3 antag -52.1*.
Screening CCN1CCN(Cc2ccc(NC(=O)c3cc(NC(=O)c4ccno4)cc(OC)c3)cc2C(F)(F)F)CC1 returned DRD3 agonist -3.1, B2AR arrestin -0.2%, IDH1 R132H inh 3.5%, Integrin act MD -49.4% and D3 antag 3.4.
Screening CC(=O)Nc1ccc(NC2=C(Cl)C(=O)c3ccccc3C2=O)cc1 returned DRD3 agonist -12.7, B2AR arrestin -0.9%, IDH1 R132H inh -2.1%, Integrin act MD -62.5% and D3 antag -101.5*.
For Cc1cc(OCCN2CCCC2)ccc1[N+](=O)[O-] the results were DRD3 agonist -22.5, B2AR arrestin 0.0%, IDH1 R132H inh 9.1%, Integrin act MD -15.8% and D3 antag -63.0*.
CCOC(=O)CN[C@@H](C(=O)N1CC[C@H]1C(=O)NCc1ccc(/C(N)=N/O)cc1)C1CCCCC1 was read as DRD3 agonist 3.7.
Screening COc1ccccc1N1CCN(CCCCN2C(=O)C3CCCCN3C2=O)CC1 (configuration not stated) returned DRD3 agonist -35.0, B2AR arrestin -0.7%, IDH1 R132H inh 3.3%, Integrin act MD 0.6% and D3 antag -77.4*.
`COc1ccc(NC(=O)c2ccc3c(=O)n4nc(Nc5cc(C)ccc5C)sc4nc3c2)cc1` gave DRD3 agonist 4.6 and IDH1 R132H inh -20.5%.
